Assay outcomes as filed in PubChem BioAssay.
NCOA1 inh – SRC1 coactivator transcriptional activity inhibitors, primary screen, cell-based, luminescence; Nuclear receptor coactivator 1 (Homo sapiens), Q15788; 360,000 compounds, 0.12% hits; AID 588354, 2011; HEK293 GAL4-SRC1 luciferase reporter; inhibition, % at 3.6 µM;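 active means inhibition above the campaign mean plus 3 SD, with each screening campaign given its own cutoff, cut at about 60% in these data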
NR5A2 inv ag – LRH-1 (NR5A2) inverse agonists, primary screen, cell-based, luminescence, HEK293T, StAR-luciferase reporter | Nuclear receptor subfamily 5 group A member 2 (Homo sapiens), O00482 | LRH-1 transfected, 24 h | inhibition, % at 3.6 µM | 360,000 compounds, 0.13% hits;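 active means inhibition above the mean inhibition of all tested compounds plus 3 SD, cut at about 73% in these data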
SRC2 inh – inhibition of GAL4-SRC2 driven luciferase reporter, primary screen, SRC2 inhibitor project, cell-based, luminescence | 370,000 compounds, 0.17% hits | HEK293 GAL4-SRC2 luciferase reporter | Nuclear receptor coactivator 2 (Homo sapiens), Q15596 | inhibition, % at 9 µM;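 active means inhibition above the mean inhibition of all tested compounds plus 3 SD, set per campaign, cut at about 52% in these data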
NR2F2 inh – NR2F2 transcriptional activity inhibitors, primary screen, cell-based, luciferase reporter, HEK293T, luminescence. HEK293T NGFI-A luciferase reporter. inhibition, % at 8.6 µM. 370,000 compounds, 0.7% hits. AID 686940, 2013;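 active means inhibition above a per-plate cutoff, mean inhibition of test wells between control levels plus 3 SD, cut at about 38% in these data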;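 further: cells cotransfected with COUP-TFII expression vector driving the NGFI-A reporter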
SRC3 inh – SRC3 coactivator transcriptional activity inhibitors, primary screen, cell-based, luminescence | AID 588352, 2011 | Nuclear receptor coactivator 3 (Homo sapiens), Q9Y6Q9 | HEK293 GAL4-SRC3 luciferase reporter | 360,000 compounds, 0.17% hits | inhibition, % at 3.6 µM;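 active means inhibition above a per-campaign cutoff, the mean of all compounds plus 3 SD, cut at about 60% in these data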;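 further: higher means less SRC3-driven luciferase light from the GAL4 reporter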
Gal4-VP16 ctr – Gal4-VP16 luciferase reporter inhibitors, counter-screen for COUP-TFII antagonist project, cell-based, luminescence, HEK293; AID 687007, 2013; shares compounds with NR2F2 inh; inhibition, % at 8.5 µM; 2,500 compounds, 25% hits; in the data active means inhibition above about 13%
NR2F2 inh conf – NR2F2 transcriptional activity inhibitors, confirmation, cell-based, luciferase reporter, HEK293, triplicate. shares compounds with NR2F2 inh. HEK293 NGFI-A luciferase reporter, luminescence. inhibition, % at 8.5 µM. 2,500 compounds, 45% hits. AID 687008, 2013;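 active means mean inhibition over three repeats above a set limit taken from the earlier primary screen, cut at about 38% in these data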
Each line names hits and unclear results; the compound was inactive in the other large screens (follow-up assays come after a bar, where shown). An excerpt weighted towards active compounds, which were near 0.83% of everything screened.

COc1ccc(NC(=O)c2ccc(Cl)c(S(=O)(=O)N3CCc4ccccc4C3)c2)cn1	NR2F2 inh 68 | Gal4-VP16 ctr inactive | NR2F2 inh conf inactive
COC(=O)C[C@@H]1CC[C@H]2[C@@H](COc3ccc(NC(=O)Nc4ccccc4Cl)cc3C(=O)N2C)O1	none (no result: NCOA1 inh, NR5A2 inv ag, SRC3 inh)
Cc1cc(/C=C2\SC(=S)N(C)C2=O)c(C)n1-c1ccccc1O	NR2F2 inh 43 | Gal4-VP16 ctr inactive | NR2F2 inh conf inactive
CC(=O)Nc1ccc(SCC(=O)c2cc(C)n(Cc3cccs3)c2C)cc1	NR2F2 inh 66.8 | Gal4-VP16 ctr inactive | NR2F2 inh conf 73.2
CCOC(=O)C1CCN(C(c2cccnc2)c2c(NC(=O)c3ccco3)sc(C)c2C)CC1 (stereo unspecified)	NR2F2 inh 69.6 | Gal4-VP16 ctr inactive | NR2F2 inh conf 39.1
CC(C)(C)c1ccc(NC(=O)COc2ccc(-n3ccnc3)cc2)cc1	NR2F2 inh 51 | Gal4-VP16 ctr inactive | NR2F2 inh conf 47
N=c1ccn(Cc2ccc(Cl)c(Cl)c2)cc1	NR2F2 inh 49.4 | Gal4-VP16 ctr inactive | NR2F2 inh conf inactive
O=C(N/N=C/c1c(O)ccc2ccccc12)c1ccc[n+](CCO)c1	none
COC(=O)[C@]12C[C@H](CC(=O)N3CCC(c4ccccc4)CC3)C(=O)N(Cc3ccccc3)C1=C[C@H](COCc1ccccc1)O[C@@H]2C	none (no result: NCOA1 inh, NR5A2 inv ag, SRC3 inh)
OC(c1ccccc1)(c1ccccc1)C1CCN(CCCOc2cccc(C(F)(F)F)c2)CC1	none (no result: NCOA1 inh, NR5A2 inv ag, SRC3 inh)
Cc1cccc(-n2ncc3c(N(CCO)CCO)ncnc32)c1	none
Cc1ccc2[nH]c3c(NCc4ccccc4)ncnc3c2c1	NR2F2 inh 48.2 (no result: NCOA1 inh, NR5A2 inv ag, SRC3 inh) | Gal4-VP16 ctr inactive | NR2F2 inh conf inactive
Cn1nc(C(C)(C)C)cc1C(=O)N1CCCCC1c1cc(C(=O)Nc2ccccc2)no1 (stereo unspecified)	none
CCOC(=O)[C@@]12CN(C(=O)OC(C)(C)C)CC=C1N(Cc1ccc(OC)cc1)C(=O)[C@H]2CC(=O)NCc1cccc(C(F)(F)F)c1	none (no result: NCOA1 inh, NR5A2 inv ag, SRC3 inh)
O=C(NCc1cccs1)C1CCCN(S(=O)(=O)c2cccc3ccccc23)C1 (stereo unspecified)	none (no result: NCOA1 inh, NR5A2 inv ag, SRC3 inh)
COC(=O)[C@]12C=CCN1[C@@H](c1ccc(Cl)cc1)c1c(c3ccccc3n1S(=O)(=O)c1ccc(C)cc1)C2	none (no result: NCOA1 inh, NR5A2 inv ag, SRC3 inh)
CC1=NN(c2cccc(F)c2)C(=O)/C1=C/c1ccc(N(C)C)cc1	none
Cc1nc2cc(NC(=O)c3ccc(S(=O)(=O)N(C)c4ccccc4)cc3)ccc2o1	NR2F2 inh 49 | Gal4-VP16 ctr inactive | NR2F2 inh conf inactive
C(=N\Nc1nc2ccccc2s1)/c1ccccn1	SRC2 inh 69, NR2F2 inh 63 (no result: NCOA1 inh, NR5A2 inv ag, SRC3 inh) | Gal4-VP16 ctr 70 | NR2F2 inh conf 80
CC1CCc2nc(NC(=O)c3ccc(S(=O)(=O)N4CCCc5ccccc54)cc3)sc2C1 (stereo unspecified)	none
N#Cc1ccc(NC(=O)OC2CCC23CCC(c2ccccc2)CC3)cc1 (stereo unspecified)	none (no result: NCOA1 inh, NR5A2 inv ag, SRC3 inh)
COc1ccccc1N=Nc1nc(-c2ccccc2)c(-c2ccccc2)[nH]1	none
CCn1c(SCC(=O)NN=Cc2ccc(C(=O)O)cc2)nc2ccccc21	none (no result: NCOA1 inh, NR5A2 inv ag, SRC3 inh)
Cc1cc(CNC(=O)Cc2ccccc2)c2ccccc2n1	none
C#CCN1CC(N(C)CCO)CS1(=O)=O (stereo unspecified)	none (no result: NCOA1 inh, NR5A2 inv ag, SRC3 inh)
COc1cccc(CNc2nc3cc(-c4ccccc4)sc3c(=O)n2C)c1OC	none
O=C(CCCN1C(=O)/C(=C/c2ccccc2Cl)SC1=S)NCCCN1CCOCC1	SRC2 inh 78.6, NR2F2 inh 62.8 | Gal4-VP16 ctr inactive | NR2F2 inh conf inactive
O=C(CCCN1C(=O)/C(=C/c2ccccc2Cl)SC1=S)Nc1ccccn1	SRC2 inh 69, NR2F2 inh 40 | Gal4-VP16 ctr inactive | NR2F2 inh conf inactive
Cc1ccc(C)c(NC(=O)c2cc(-c3ccc(Cl)cc3)nc3ccccc23)c1	none (no result: NCOA1 inh, NR5A2 inv ag, SRC3 inh)
COc1ccc(CC(=O)Nc2cccc(-c3nnc(-c4cccc(C)c4)o3)c2)cc1OC	NR2F2 inh 53 | Gal4-VP16 ctr inactive | NR2F2 inh conf inactive
Cc1cccc(Nc2nc(NCc3ccco3)c3ccccc3n2)c1	NR2F2 inh 63 | Gal4-VP16 ctr inactive | NR2F2 inh conf 48
O=C(CN1CCc2onc(-c3ccc(-n4cc(-c5ccccc5)nn4)cc3)c2C1=O)N1CCOCC1	none (no result: NCOA1 inh, NR5A2 inv ag, SRC3 inh)
O=C(CNc1cccc(S(=O)(=O)N2CCCC2)c1)Nc1ccc(C(F)(F)F)cc1	NR2F2 inh 40.4 | Gal4-VP16 ctr inactive | NR2F2 inh conf inactive
CN(CCOC(=O)CCCc1ccccc1)C1CN(Cc2cn(Cc3ccccc3F)nn2)S(=O)(=O)C1 (stereo unspecified)	none (no result: NCOA1 inh, NR5A2 inv ag, SRC3 inh)
COc1ccc(CNc2ncnc3c2[nH]c2ccccc23)cc1	NR2F2 inh 45.1 | Gal4-VP16 ctr inactive | NR2F2 inh conf inactive
Cc1ccc(-n2c(-c3ccccc3)c[n+]3c2CCc2ccccc2-3)c(C)c1	NR2F2 inh 64, SRC3 inh 71 | Gal4-VP16 ctr 17 | NR2F2 inh conf 57
CCCCCCCn1c2c(c(=N)c3c1CCC3)CCCC2	NR5A2 inv ag 84, NR2F2 inh 79, SRC3 inh 79 | Gal4-VP16 ctr 17 | NR2F2 inh conf 82
N=c1c2c(n(Cc3ccc(Cl)cc3)c3c1CCC3)CCC2	NR5A2 inv ag 92, NR2F2 inh 67, SRC3 inh 70 | Gal4-VP16 ctr inactive | NR2F2 inh conf 46
c1ccc(CN2CCN(c3ncnc4sccc34)CC2)cc1	NR2F2 inh 71.2 (no result: NCOA1 inh, NR5A2 inv ag, SRC2 inh, SRC3 inh) | Gal4-VP16 ctr inactive | NR2F2 inh conf 50.1
CC1OC(CC(=O)O)CC2=C1C(=O)c1c(O)cccc1C2=O (stereo unspecified)	NCOA1 inh 70, NR5A2 inv ag 97, SRC2 inh 96, NR2F2 inh 105, SRC3 inh 93 | Gal4-VP16 ctr 98 | NR2F2 inh conf 110
Fc1ccc(NC(=S)NNc2ncc(C(F)(F)F)cc2Cl)c(F)c1	NR2F2 inh 58 | Gal4-VP16 ctr 20 | NR2F2 inh conf inactive
Cc1cccc(-c2nnc(SCC(=O)Nc3cccc4ccccc34)n2Cc2ccco2)c1	none (no result: NCOA1 inh, NR5A2 inv ag, SRC3 inh)
CC1=CC2C(C(O)CC3(C)C2CC(C)C32OCOC23COCO3)C2(C)C/C(=C\O)C(=O)C=C12 (stereo unspecified)	NR2F2 inh 52 | Gal4-VP16 ctr 21 | NR2F2 inh conf 42
C(=N\Nc1nc2ccccc2[nH]1)/c1ccc2c(c1)OCCO2	none
COc1ccc(-c2cn3c(C)c(C(=O)Nc4ccncc4)sc3n2)cc1	NR2F2 inh 47 | Gal4-VP16 ctr inactive | NR2F2 inh conf inactive
CCCN1CCCCC(NC(=O)c2ccc(-c3ccccc3)cc2)C1=O (stereo unspecified)	none (no result: NCOA1 inh, NR5A2 inv ag, SRC3 inh)
CCCN(CCC)C(=O)C(CCC(=O)O)NC(=O)c1ccccc1 (stereo unspecified)	none
CCOC(=O)CNC(=O)CSc1nc2ccccc2c(=O)n1-c1ccc(Cl)cc1	none (no result: NCOA1 inh, NR5A2 inv ag, SRC3 inh)
Cc1ccc(NC(=O)CSc2ccc3c(c2)OCCO3)c(O)c1	NR2F2 inh 39 | Gal4-VP16 ctr inactive | NR2F2 inh conf inactive
